TWEAK-Fn14 inh: TWEAK-Fn14 signaling inhibition; AID 1159606; TWEAK-stimulated Fn14 reporter cells, luciferase luminescence, 8 h; actives 2% (n = 360,000); inhibition, % at 10 µM; in the data active = inhibition above about 50%
Peg3 promoter: inhibitors of Peg3 promoter; AID 588405; HeLa PEG-Prom luciferase reporter, luminescence, overnight; inhibition, % at 20 µM; actives 1.7% (n = 360,000);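 active = inhibition of at least 50% at 20 µM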
KKLEB tox: counter-screen for CF NF-kB inhibitors: cytotoxicity; AID 602141; activity change (cytotoxicity), % at 5 µM; KKLEB CF airway cells viability, ATPlite luminescence, overnight; hits give low values; cells stimulated with P. aeruginosa culture filtrate; actives 0.36% (n = 360,000);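 active = corrected activity change at or below -50% at 5 µM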
CF NFkB block: cystic fibrosis NF-kB activation inhibition. KKLEB NF-kB-GFP reporter, PAF-induced, GFP fluorescence overnight. inhibition, % at 5 µM. actives 0.86% (n = 360,000). AID 588850;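 active = at least 50% inhibition at 5 µM, scaled per plate between neutral and stimulator controls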;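 also: PAF is a Pseudomonas aeruginosa culture filtrate used as stimulus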
HIF-2a inh: HIF-2a inhibition | 786-0 RCC cells HIF-2a reporter, luciferase luminescence, overnight | actives 0.72% (n = 360,000) | inhibition, % at 18.8 µM;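 active = inhibition of the luminescence signal of 40% or more relative to plate controls, in a single-dose primary screen at 18.75 µM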
TROY signal inh: inhibitors of TROY-dependent NF-kB signaling; Q293 LMP1-TROYcd NF-kB luciferase reporter, 4 h; inhibition, % at 10 µM; actives 0.98% (n = 360,000); AID 1347056;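 active = compounds whose plate-normalised and pattern-corrected inhibition of the luciferase reporter signal at the single screening dose is 50% or more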
A number is an active result; i = inactive; nt = not tested or not shown. Only some compounds are listed: those with a hit (about 4% of all), similar ones and a draw of the others.

SMILES	TWEAK-Fn14 inh	Peg3 promoter	KKLEB tox	CF NFkB block	HIF-2a inh	TROY signal inh
Cc1ccc(S(=O)(=O)CCC(=O)OCc2nnc(-c3ccccc3)o2)cc1	i	i	i	i	i	i
COc1ccc(Br)cc1/C=C/C(=O)Nc1ccc2ccccc2c1	i	i	i	i	i	i
CCOC(=O)c1cc(NC(=O)NC2CCCCC2)c(C)nc1C	109	i	i	i	i	i
O=C(O)CSc1ncnc2sc3c(c12)CCCC3	i	i	i	i	i	i
CCOC(=O)CCN1C(=O)c2ccccc2Sc2ncccc21	i	i	i	i	i	i
Cc1c(Cl)cccc1NC(=S)NCCc1ccc(F)cc1	71	i	i	i	i	i
Cc1ccc2nc(-c3ccc(NC(=O)COC(=O)c4ccc([N+](=O)[O-])o4)cc3)sc2c1	77.7	i	i	i	i	i
CN(C)CCCN(C(=O)/C=C/c1cccs1)c1nc2c(F)cccc2s1	i	106	i	i	i	i
COc1cc(CN2CCC(Cc3ccccc3)CC2)c([N+](=O)[O-])cc1OC	80	i	i	i	i	i
O=C(O)CN1CCN(CC(=O)O)CCN(CC(=O)O)CCN(CC(=O)O)CC1	i	i	i	i	i	i
Cc1ccc(N(C)S(=O)(=O)c2cc(-c3cnc(C4CC4)o3)ccc2C)cc1	78	i	i	i	i	56
CC[C@]1(C(=O)OC)[C@H]2C(=O)N(Cc3ccccc3)C(=O)[C@H]2[C@H]2CN=C(SCc3ccc(C(=O)OC)cc3)N21	i	i	i	i	i	i
Oc1ccccc1N1CCN(C(=S)Nc2ccc(SC(F)F)cc2)CC1	i	i	i	i	i	i
CCOC(=O)c1ccc(N2N=C(C)/C(=C/C=C/c3ccco3)C2=O)cc1	i	i	i	i	i	i
CCOC(=O)N1CCN(S(=O)(=O)c2ccc(C(=O)NNc3nc4c(C)cccc4s3)cc2)CC1	i	i	i	i	i	i
Cc1nc(SCC(=O)c2ccc(F)c(F)c2)[nH]c(=O)c1Oc1ccc(Cl)cc1	i	i	i	i	i	53
CCCCCc1c(-c2ccccc2OC)ncn1CCc1ccccc1OC	52	nt	nt	nt	i	56
CN(C)c1ccc(-c2noc(-c3ccccc3O)n2)cc1	76	i	i	i	i	i
COC(=O)N(C)C[C@@H]1OCc2ccccc2-c2c(n(C)c3ccccc23)C(=O)N([C@H](C)CO)C[C@@H]1C	i	i	i	i	i	i
COc1ccc(NC(=O)N2C3CCCC2CC(NC(=O)C2CC2)C3)cc1 (configuration not stated)	77	i	i	i	i	i
N#Cc1c(Cl)nsc1NC(=O)c1ccccc1	i	i	i	51.6	i	i
COc1ccc(OC)c(NC(=O)c2cc(-c3cc(Cl)ccc3O)n[nH]2)c1	55	i	i	i	i	51
O=C(N[C@@H]1c2ccccc2CC[C@@H]1OCc1ccccc1)c1ccc(-c2ccccc2)cc1	i	i	i	i	i	i
COc1ccccc1NC(=O)c1oc2ccccc2c1C	i	i	i	i	i	i
COC(=O)c1ccc(NCc2cc(O)ccc2O)cc1O	83	i	i	i	i	i
SMILES	TWEAK-Fn14 inh	Peg3 promoter	KKLEB tox	CF NFkB block	HIF-2a inh	TROY signal inh
O=C(O)C=Cc1c[nH]c2nccnc12	i	i	i	i	i	i
Cc1ccc(C(c2cc(Cl)c3cccnc3c2O)N2CCN(C)CC2)cc1 (configuration not stated)	i	i	i	i	43	i
CCOC(=O)C1CCN(S(=O)(=O)c2c(Cl)ccc3nonc23)CC1	75	112	i	90	92	68
Cc1ccccc1-c1nc(SCc2cccnc2)c2c(=O)n(C)c(=O)n(C)c2n1	i	64	i	i	i	i
COc1cccc(CN(C)CC(=O)Nc2cccc(C(F)(F)F)c2)c1OC	74	i	i	i	i	i
COc1ccc(Nc2nc(Nc3ccc(OC)cc3)nc(-n3[nH]c(=O)c(C)c3C)n2)cc1	i	i	i	87	i	i
CCCCCCSc1ccc(-c2nc3cnccn3c2NC2CCCCC2)cc1	i	nt	nt	nt	i	i
CC1=C(c2ccccc2)C=NNCC1=O	i	i	i	i	i	i
C/C(=N\NC(=O)c1ccc(CSc2nc(C)cc(C)n2)cc1)c1ccco1	i	i	-95	90	i	i

Screening data deposited in PubChem by Sanford-Burnham Center for Chemical Genomics.
